Experimental data from PubChem BioAssay (NCI).
The panel holds about 79,000 compounds, 15% with a hit somewhere; the sample as a whole holds those more often. The source made the active and inactive calls. Cut-off read from the data, not from the text of the source: active = growth inhibition above about 70%; inactive = the rest.

What was measured:
[1] = NCI Yeast Anticancer Drug Screen. Data for the rad52 strain (AID 147);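 note: 0% = growth of vehicle-treated control cultures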; details: S. cerevisiae rad52 mutant growth inhibition, stronger effect = higher value
In short: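 Vehicle-treated cultures served as the reference for growth inhibition of compound-exposed yeast bearing a DNA repair mutation.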

[2] = NCI Yeast Anticancer Drug Screen. Data for the wt1 strain (AID 149);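 note: 0% = growth of vehicle-treated wt1 cultures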; details: S. cerevisiae wt1 strain (SPY 50644) growth inhibition, stronger effect = higher value
In short: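 Measured: growth of wt1 yeast under compound versus vehicle treatment, reported as inhibition.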

[3] = NCI Yeast Anticancer Drug Screen. Data for the rad50EPP+ strain (AID 151);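 note: 0% = growth of vehicle-treated control cultures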; details: S. cerevisiae rad50 mutant strain, stronger effect = higher value
In short: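 In this screen, rad50EPP+ yeast were exposed to compounds. Growth inhibition was scored against vehicle-treated controls.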

[4] = NCI Yeast Anticancer Drug Screen. Data for the rad50 strain (AID 155);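 note: 0% = growth of vehicle-only cultures of the same strain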; details: S. cerevisiae rad50 strain growth inhibition, stronger effect = higher value
In short: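 Growth of the mutant yeast was measured after compound exposure and referenced to vehicle-treated cultures.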

[5] = NCI Yeast Anticancer Drug Screen. Data for the mec2-1 strain (AID 157); details: S. cerevisiae mec2-1 strain, stronger effect = higher value
In short: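 Vehicle-treated cultures served as reference for growth inhibition of compound-exposed mec2-1 yeast.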

[6] = NCI Yeast Anticancer Drug Screen. Data for the rad14 strain (AID 159);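 note: 0% = growth of vehicle-treated control cultures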; details: S. cerevisiae rad14 strain growth inhibition, stronger effect = higher value
In short: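 Here, inhibition of yeast growth was measured after compound exposure, using a strain with a genetic defect in DNA damage repair and vehicle-treated cultures as the reference.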

[7] = NCI Yeast Anticancer Drug Screen. Data for the sgs1 mgt1 strain (AID 161);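 note: 0% = growth of cultures given vehicle only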; details: S. cerevisiae sgs1 mgt1 strain, stronger effect = higher value
In short: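 Genetically altered yeast, compound exposure, growth inhibition relative to vehicle.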

[8] = NCI Yeast Anticancer Drug Screen. Data for the CLN2oe strain (AID 163);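 note: 0% = growth of vehicle-only control cultures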; details: S. cerevisiae CLN2oe strain, stronger effect = higher value
In short: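 Inhibition relative to vehicle-treated yeast is reported. Cells: strain with genetic alteration in cell-cycle control, grown with compound.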

[9] = NCI Yeast Anticancer Drug Screen. Data for the cln2 rad14 strain (AID 165);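 note: 0% = growth equal to vehicle treated cultures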; details: S. cerevisiae cln2 rad14 strain, stronger effect = higher value
In short: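 Each compound was tested on cln2 rad14 yeast. Inhibition of growth was calculated against vehicle-exposed controls.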

[10] = NCI Yeast Anticancer Drug Screen. Data for the bub3 strain (AID 167); details: S. cerevisiae bub3 mutant strain, stronger effect = higher value
In short: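 Whole-cell yeast assay. The mutant strain was incubated with compounds, and growth inhibition was determined by comparison with vehicle-treated cells.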

[11] = NCI Yeast Anticancer Drug Screen. Data for the wt2 strain (AID 169);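 note: 0% = growth of vehicle-treated yeast cultures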; details: S. cerevisiae wt2 strain growth inhibition, stronger effect = higher value
In short: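 Inhibition of yeast growth was determined after compound treatment, normalised to controls receiving only vehicle.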

[12] = NCI Yeast Anticancer Drug Screen. Data for the sgs1 strain (AID 173);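 note: 0% = growth of vehicle-only control cultures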; details: S. cerevisiae sgs1 mutant, stronger effect = higher value
In short: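 Screen format: yeast with repair or checkpoint alterations, compound exposure, growth read relative to vehicle.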

[13] = NCI Yeast Anticancer Drug Screen. Data for the mlh1 rad18 strain (AID 175); details: S. cerevisiae mlh1 rad18 strain growth inhibition, stronger effect = higher value
In short: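 Vehicle-treated cultures served as the reference for growth inhibition in a yeast strain carrying DNA damage repair alterations exposed to each compound.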

[14] = NCI Yeast Anticancer Drug Screen. Data for the rad18 strain (AID 177); details: S. cerevisiae rad18 mutant growth inhibition, stronger effect = higher value
In short: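 Test articles were incubated with altered yeast defective in DNA damage repair. Results are given as inhibition of growth versus vehicle.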

[15] = NCI Yeast Anticancer Drug Screen. Data for the mlh1 strain (AID 171);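 note: 0% = growth of vehicle-treated control cultures of the same strain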; details: S. cerevisiae mlh1 strain growth inhibition, stronger effect = higher value
In short: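 Vehicle-normalised growth inhibition of a repair- or checkpoint-altered yeast strain following compound treatment.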

[16] = at 5.0 µM (retest, dose inferred, filed as 0.5)
[17] = at 50.0 µM (retest, dose inferred, filed as 5.0)

Measured: growth inhibition

CCC(NC(C)c1ccccc1)C(=O)c1ccc(OCc2ccccc2)c(OCc2ccccc2)c1 (stereo unspecified)
inactive: [1]; at 1.2 µM 0% | [1]; at 3.7 µM 7% | [1]; at 11.0 µM 0% | [1]; at 33.0 µM 6% | [1]; at 100.0 µM -18% | [2]; at 1.2 µM 22% | [2]; at 3.7 µM 18% | [2]; at 11.0 µM 6% | [2]; at 33.0 µM 2% | [2]; at 100.0 µM -15% | [3]; at 1.2 µM 8% | [3]; at 3.7 µM 7% | [3]; at 11.0 µM 10% | [3]; at 33.0 µM 24% | [3]; at 100.0 µM 43% | [4]; at 1.2 µM -8% | [4]; at 3.7 µM 9% | [4]; [16] 11% | [4]; at 11.0 µM 22% | [4]; at 33.0 µM 14% | [4]; [17] 38% | [4]; at 50.0 µM -12.7% | [4]; at 100.0 µM 1% | [5]; at 1.2 µM 39% | [5]; at 3.7 µM 23% | [5]; [16] 9% | [5]; at 11.0 µM 35% | [5]; at 33.0 µM 31% | [5]; at 50.0 µM 15.3% | [5]; at 100.0 µM 30% | [6]; at 1.2 µM -1% | [6]; at 3.7 µM 3% | [6]; at 11.0 µM 3% | [6]; at 33.0 µM 3% | [6]; at 100.0 µM -12% | [7]; [16] -21% | [7]; [17] 15% | [7]; at 50.0 µM 28.2% | [8]; at 1.2 µM -4% | [8]; at 3.7 µM -3% | [8]; at 11.0 µM -14% | [8]; at 33.0 µM -16% | [8]; at 100.0 µM -29% | [9]; [16] -9% | [9]; [17] 30% | [9]; at 50.0 µM 0.35% | [10]; at 1.2 µM -47% | [10]; at 3.7 µM -38% | [10]; [16] -7% | [10]; at 11.0 µM -48% | [10]; at 33.0 µM -67% | [10]; [17] 1% | [10]; at 50.0 µM 22.8% | [10]; at 100.0 µM -81% | [11]; at 1.2 µM -12% | [11]; at 3.7 µM -12% | [11]; at 11.0 µM -13% | [11]; at 33.0 µM -7% | [11]; at 100.0 µM -6% | [12]; at 1.2 µM 8% | [12]; at 3.7 µM 18% | [12]; at 11.0 µM 11% | [12]; at 33.0 µM 42% | [12]; at 100.0 µM 19% | [13]; [16] 14% | [13]; at 50.0 µM -4.9% | [14]; at 1.2 µM -13% | [14]; at 3.7 µM -4% | [14]; at 11.0 µM -26% | [14]; at 33.0 µM -27% | [14]; at 100.0 µM -30%
active: [5]; [17] 97% | [13]; [17] 96%

CN(C)c1ccc(N=Nc2ccccn2)cc1
inactive: [1]; at 1.2 µM -15% | [1]; at 3.7 µM -12% | [1]; at 11.0 µM 15% | [2]; at 1.2 µM -21% | [2]; at 3.7 µM 31% | [2]; at 11.0 µM 29% | [3]; at 1.2 µM -88% | [3]; at 3.7 µM -118% | [3]; at 11.0 µM -85% | [3]; at 33.0 µM 66% | [4]; at 1.2 µM -29% | [4]; at 3.7 µM -18% | [4]; at 11.0 µM 26% | [5]; at 1.2 µM -10% | [5]; at 3.7 µM 20% | [5]; at 11.0 µM 14% | [5]; at 33.0 µM 66% | [6]; at 1.2 µM 12% | [6]; at 3.7 µM 1% | [6]; at 11.0 µM 62% | [7]; [16] -1% | [8]; at 1.2 µM 1% | [8]; at 3.7 µM -17% | [8]; at 11.0 µM 17% | [9]; [16] 41% | [10]; at 1.2 µM -3% | [10]; at 3.7 µM 15% | [10]; [16] 40% | [10]; at 11.0 µM 61% | [11]; at 1.2 µM -27% | [11]; at 3.7 µM -12% | [11]; at 11.0 µM 3% | [15]; at 1.2 µM 33% | [15]; at 3.7 µM 10% | [15]; at 11.0 µM 60%
active: [1]; at 33.0 µM 89% | [1]; at 100.0 µM 94% | [2]; at 33.0 µM 87% | [2]; at 100.0 µM 94% | [3]; at 100.0 µM 85% | [4]; [16] 100% | [4]; at 33.0 µM 94% | [4]; [17] 100% | [4]; at 50.0 µM 81.6% | [4]; at 100.0 µM 96% | [5]; [16] 100% | [5]; [17] 100% | [5]; at 50.0 µM 82.9% | [5]; at 100.0 µM 96% | [6]; at 33.0 µM 95% | [6]; at 100.0 µM 97% | [7]; [17] 98% | [7]; at 50.0 µM 85.6% | [8]; at 33.0 µM 77% | [8]; at 100.0 µM 88% | [9]; [17] 97% | [9]; at 50.0 µM 75.2% | [10]; at 33.0 µM 95% | [10]; [17] 97% | [10]; at 50.0 µM 87.1% | [10]; at 100.0 µM 96% | [11]; at 33.0 µM 86% | [11]; at 100.0 µM 94% | [15]; at 33.0 µM 93% | [15]; at 100.0 µM 96% | [13]; [16] 100% | [13]; [17] 100% | [13]; at 50.0 µM 83.2%
